Source: PubChem BioAssay (National Center for Advancing Translational Sciences (NCATS))
TbPYK inhibitor – blocks Trypanosoma brucei pyruvate kinase. Q57TT1. TbPYK enzyme, Kinase-Glo Plus ATP luminescence, 45 min. Potency, µM (highest dose often 76.8 µM), usual class: inhibitors. hit rate 0.12% among 410,000. AID 624173; note: nearly all actives have a fitted effect of over 50% in size
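Assay buffer: 50 mM TEA pH 7.2, 100 mM KCl, 10 mM MgCl2, 0.05% BSA, 0.01% Tween-20. Pyruvate kinase from T. brucei plus substrate met compound, then ADP (130 uM final). Luminescence was read post 45 min RT.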
NS1 inh – blocks influenza NS1 protein function. Potency, µM (series often up to 46.1 µM). hit rate 0.4% among 270,000. AID 2326; calls by dose curve; note: actives are rising curves; nearly all actives have a fitted effect of over 50% in size
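S. cerevisiae expressing influenza A NS1, grown in glucose, washed, then diluted 1:100 into pH 6.0 -URA galactose medium with 23 nl compound. Growth recovery read as OD600; NS1-free strain serves as control.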
RE007 growth inh – less growth of the S. pombe RE007 Vpr strain. S. pombe RE007 Vpr strain, BacTiter-Glo ATP luminescence, 24 h. Potency, µM (top dose mostly 92.2 µM), hits mostly inhibitors. hit rate 0.21% among 360,000; active = well fitted falling curve with a large enough effect; inconclusive = small, poorly fitted or top-dose-only effect; inactive = no such curve, though single readings can be large or run the other way; note: nearly all actives have a fitted effect of over 50% in size
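Fission yeast RE007 carrying one integrated HIV-1 vpr copy, seeded at OD 0.01 in PMG+AL medium with 23 nL pinned compound. Grown 24 h at 30 degrees; viability read by BacTiter-Glo luminescence after 5 min.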
LmPK inh – inhibitors of Leishmania mexicana pyruvate kinase; AID 1721; purified LmPK, Kinase-Glo ATP luminescence, 1 h; Q27686; hit rate 0.37% among 290,000; Potency, µM (titrated, usually from 57.5 µM), hits mostly inhibitors
Target sequence (Q27686 whole entry, looked up): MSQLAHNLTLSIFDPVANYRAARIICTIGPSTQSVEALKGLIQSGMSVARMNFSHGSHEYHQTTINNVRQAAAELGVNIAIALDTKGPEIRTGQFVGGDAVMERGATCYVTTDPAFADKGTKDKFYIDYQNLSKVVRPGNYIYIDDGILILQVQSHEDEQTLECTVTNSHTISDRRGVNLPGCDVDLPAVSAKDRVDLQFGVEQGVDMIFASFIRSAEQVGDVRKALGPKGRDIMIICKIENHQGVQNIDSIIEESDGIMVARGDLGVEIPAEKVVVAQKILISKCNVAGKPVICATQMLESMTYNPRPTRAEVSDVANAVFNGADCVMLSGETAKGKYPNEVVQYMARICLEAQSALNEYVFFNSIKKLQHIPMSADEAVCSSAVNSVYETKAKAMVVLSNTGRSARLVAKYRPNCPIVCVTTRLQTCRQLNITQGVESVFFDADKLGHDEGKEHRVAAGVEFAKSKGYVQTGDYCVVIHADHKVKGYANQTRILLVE
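Screened at intermediate enzyme activity to detect both inhibitors and activators: LmPK at 0.1 nM, with a 0.5 nM enzyme column as activation reference. PEP 0.5 mM, ADP 0.1 mM; ATP detected by luminescence after 1 h.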
Flu NS1 inh – validation of influenza NS1 protein function inhibitors; shares compounds with NS1 inh; influenza NS1 function cell assay, 15-point titration; activity change, negative = inhibition, % at 32.9 µM; 1,400 tested, under 10 active; AID 492980; calls by dose curve
Flu PR8 replic – reduces influenza A/PR/8/34 replication in MDCK cells. hit rate 30% among 95. virus titer (log TCID50), log10 TCID50 at 5 µM. MDCK infected influenza A/PR/8/34, virus titer TCID50; active compounds read low. AID 504647. shares compounds with NS1 inh; call rule not given here
Large screens that a line does not name were inactive (follow-up assays come after a bar, where shown). Rows were chosen to be rich in hits. Some 0.77% of all compounds tested hit in one or more screens of this group. Unless noted, calls come from the whole dose curve; as a rule, active = well fitted curve in the direction sought with a large enough effect; inconclusive = small, poorly fitted or top-dose-only effect, or another doubt; inactive = no such curve, though single readings can be large; an effect the other way counts as inactive or inconclusive.

Cc1cc2n(c1)CCn1c(C)ccc1-2	NS1 inh 13µM (no result: TbPYK inhibitor, RE007 growth inh) | Flu NS1 inh inactive
Cc1cccc(C)c1NC(=O)C1CCCN(S(=O)(=O)c2c(C)noc2/C=C/N(C)C)C1 (stereo not drawn)	none (no result: NS1 inh, RE007 growth inh, LmPK inh)
COC(=O)C(NC(C)=O)(Nc1nc2ccc(C)cc2s1)C(F)(F)F (stereo not drawn)	NS1 inh 8.9µM | Flu NS1 inh inactive
COc1cc(CC2C(=O)OCC2C(=O)c2ccc3c(c2)OCO3)cc(OC)c1OC (stereo not drawn)	none (no result: NS1 inh, LmPK inh)
COc1ccc([C@H]2[C@H](C(=O)C(C)(C)C)N3N=Cc4ccccc4C3[C@]23N=C(c2ccccc2)OC3=O)cc1 (stereo partly drawn)	NS1 inh 2µM | Flu NS1 inh inactive
CCCC(C)C(=O)Nc1nc(C)c(-c2csc(Nc3ccccc3OC)n2)s1 (stereo not drawn)	none
COc1ccccc1NC(=O)Cn1c(=O)n(CCc2c[nH]c3ccccc23)c(=O)c2cccnc21	NS1 inh 11µM | Flu NS1 inh inactive
CS(=O)(=O)N(CC(=O)Nc1ccccc1F)C1CCCCC1	none
CCCCCCCCOc1ccccc1C(=O)Nc1ccc(C(=O)OCC[N+](C)(CC)CC)cc1	none (no result: NS1 inh, RE007 growth inh, LmPK inh)
CCc1cc2c(cc3c(=O)n(CCCC(=O)NCc4cccc(Br)c4)ncn32)s1	none (no result: NS1 inh, RE007 growth inh, LmPK inh)
O=C(COc1ccc(Cl)cc1)N1CCN(c2ccc([N+](=O)[O-])c(N3CCCCC3)c2)CC1	NS1 inh 11.2µM | Flu NS1 inh inconclusive
Cc1cc(C(=O)NCc2ccc3c(c2)OCO3)ccc1[N+](=O)[O-]	none
COc1ccc(-c2nc(=S)c3c([nH]2)Oc2ccc(C)cc2C3)cc1O	NS1 inh 10µM | Flu NS1 inh inactive
Cc1cc(C)cc(N(C(=O)CNS(=O)(=O)c2ccccc2)C(C(=O)NCc2ccccc2)c2ccc(C)o2)c1 (stereo not drawn)	NS1 inh 10µM | Flu NS1 inh inactive
N#C/C(=N\Nc1ccc(Cl)cc1)C(=O)c1ccccc1	none
CC(C)(C)CC(=O)N1CCN(c2ccc(S(=O)(=O)N3CCOCC3)cc2[N+](=O)[O-])CC1	none (no result: NS1 inh, LmPK inh)
NNC(=O)c1csc(Cc2c(Cl)sc3ccc(Cl)cc23)n1	NS1 inh inconclusive | Flu NS1 inh inactive
CC1CN(C(=O)COC(=O)c2ccc(N(C)C)cc2)CC(C)O1 (stereo not drawn)	none
COc1ccc(-n2cnnc2SCC(=O)c2ccc(S(=O)(=O)N3CCOCC3)cc2)cc1	NS1 inh 1.78µM | Flu NS1 inh inactive
CNC1C(O)C(OC2C(NC(=O)C(O)CN)CC(N)C(OC3OC(CN)C(O)C(O)C3O)C2O)OCC1(C)O (stereo not drawn)	none (no result: NS1 inh, RE007 growth inh, LmPK inh)
CCN(CC)S(=O)(=O)c1cccc(NC(=O)C2SC(=Nc3ccc(C)cc3C)C(C(=O)NC(C)COC)=C2N)c1 (stereo not drawn)	NS1 inh 13µM | Flu NS1 inh inactive
COc1ccc(/C=C\C(=O)NCc2ccc3c(c2)cc(C)n3C)cc1OC	NS1 inh 11µM | Flu NS1 inh inactive | Flu PR8 replic inactive
S=c1[nH]c2ncccc2o1	none
CCCS(=O)(=O)c1nc(S(=O)(=O)c2ccc(C)cc2)c(NCc2ccccc2)s1	none (no result: NS1 inh, RE007 growth inh, LmPK inh)
S=c1[nH]nc(COc2ccc(Cl)cc2)n1C1CCCCC1	TbPYK inhibitor inconclusive, LmPK inh inconclusive
Cc1cc(C(C)(C)C)ccc1OCC(=O)N/N=C\c1c(C)n(C)n(-c2ccccc2)c1=O	none
COC(=O)Cc1[nH]nc2c1C(c1cc(OC)c(OC)c(OC)c1)C(C#N)=C(N)O2 (stereo not drawn)	none
COc1cccc(N(C(=O)Cn2nnc(-c3cccs3)n2)C(C(=O)NC2CCCCC2)c2ccncc2)c1 (stereo not drawn)	none
Cc1ccc(C(=O)NCc2ccco2)cc1S(=O)(=O)N1CCCCC1	none
COc1ccc(-c2nc3n(c(=O)c2C#N)CCS3)cc1	none (no result: NS1 inh)
COC(=O)c1cccc(C23CC4(C2)[C@H](CN(Cc2cccnc2)[C@@H]4c2ccccc2)C3c2ccc(Cl)nc2)c1 (stereo partly drawn)	none
OCCN(CCO)c1ccc(C(c2ccc(Cl)cc2)c2ccc(N(CCO)CCO)cc2Cl)c(Cl)c1	NS1 inh 14.1µM | Flu NS1 inh inactive
CCN(CC)c1ccc(C(=O)NNC(=O)C2CCN(c3ncnc4sc(C)c(C)c34)CC2)cc1	none (no result: NS1 inh, LmPK inh)
CCN(CC)c1nc(N)n(CCSC(=S)N(C)C)c(=O)n1	NS1 inh inconclusive | Flu NS1 inh inactive
CCN(CC)CCCN=Cc1c(O)n(CCc2ccc(F)cc2)c(=O)[nH]c1=O	NS1 inh inconclusive | Flu NS1 inh inactive
Cc1ccc(NC(=O)C(Nc2cccc(C)c2)c2ccccc2)cc1 (stereo not drawn)	NS1 inh inconclusive | Flu NS1 inh inconclusive
COC(=O)N1C2CC3(C)CC(=O)CC1(C)C3c1ccccc12 (stereo not drawn)	none (no result: TbPYK inhibitor, NS1 inh, RE007 growth inh)
C/C(N)=C(/C#N)C(=O)CSc1n[nH]c(-c2ccccc2Br)n1	NS1 inh 4µM | Flu NS1 inh inactive
CC(C)OC(=O)/C(=C\C=C\c1ccccc1)NC(=O)c1ccccc1	NS1 inh inconclusive | Flu NS1 inh inactive
CCOC(=O)CSc1nc2ccc(N3CCOCC3)cc2c(=O)n1Cc1ccccc1	NS1 inh 1µM (no result: TbPYK inhibitor) | Flu NS1 inh inactive
CCn1c(SCC(=O)N2CCC(C)CC2)nc2c(c1=O)SCC2	NS1 inh 2µM | Flu NS1 inh inactive
COC(=O)C(Cc1c[nH]c2ccccc12)NC(=O)COc1ccc(Cl)cc1Cl (stereo not drawn)	none (no result: NS1 inh, RE007 growth inh, LmPK inh)
COc1ccc(C(=O)Nc2cccc(-c3cn4ccsc4n3)c2)cc1OC	none (no result: NS1 inh, RE007 growth inh, LmPK inh)
COc1ccc(C(=O)C2CCCN(C(=O)CCc3ccccn3)C2)c(C)c1 (stereo not drawn)	none
OCC1(O)OC[C@@H](O)[C@H](O)[C@@H]1O (stereo partly drawn)	none (no result: NS1 inh, RE007 growth inh, LmPK inh)
Cc1ccc(OCc2nc3ccccc3[nH]2)cc1	LmPK inh inconclusive
C=CCn1c(=NC(=O)c2cc(-c3cccs3)nc3ccccc23)sc2cc(S(N)(=O)=O)ccc21	NS1 inh inconclusive
Cc1nn(-c2ccccc2)c(C)c1/C=N/NC(=O)c1cc(-c2ccc(Cl)s2)[nH]n1	NS1 inh 8.9µM | Flu NS1 inh inactive
O=C(NN=C1CCCC1)c1ccccc1[N+](=O)[O-]	NS1 inh inconclusive | Flu NS1 inh inactive
COc1cc(O)c(CC=C(C)C)c(O)c1C(=O)CCc1ccc(O)cc1	none
